Data: the supplement of paper PMC10981050
Values joined by “and” are separate entries in the source; they are usually repeats but may differ in a detail not shown here. Equal entries are not always repeated. Structures can show the parent of a compound that is named as a salt.

What was measured:
Test in all cases: cell viability relative to vehicle control; higher = less cytotoxic
Conditions in all cases: 10 µM
K562 = tested on: K562
How it was run: (§1)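 After removal of identity-inconsistent compounds, the Selleck bioactive, kinase and epigenetic probe libraries were screened on CRISPR-edited mutant clones and isogenic wild-type clones of four leukaemia lines. Plates were 384-well, each well holding 2000 cells in 50 µL medium and receiving a single 10 µM acoustically dispensed dose. CellTiter-Glo luminescence was read 48 h later, after the supernatant was taken off. Genedata Screener was used to express viability as percent of the on-plate vehicle control.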

MARIMO = tested on: MARIMO
How it was run: as §1

MOLM14 = tested on: MOLM14
How it was run: as §1

OCI-AML2 = tested on: OCI-AML2
How it was run: as §1

Structure (SMILES)	cell viability (K562; SRSF2 genotype: SRSF2 P95H/wt)	cell viability (K562; SRSF2 genotype: SRSF2 wt/wt)	cell viability (MARIMO; SRSF2 genotype: SRSF2 P95H/wt)	cell viability (MARIMO; SRSF2 genotype: SRSF2 wt/wt)	cell viability (MOLM14; SRSF2 genotype: SRSF2 P95H/wt)	cell viability (MOLM14; SRSF2 genotype: SRSF2 wt/wt)	cell viability (OCI-AML2; SRSF2 genotype: P95H/wt)	cell viability (OCI-AML2; SRSF2 genotype: wt/wt)
N#C/C(=C1/SC[C@@H](c2ccc(Cl)cc2Cl)S1)n1ccnc1 [Luliconazole]	85.6% and 83.3%	82.6%	78.9%	100%	88.7%	89.5%	62.5%	83.5%
CC(NCCc1ccc(O)cc1)C(O)c1ccc(O)cc1 (centres undefined) [Ritodrine hydrochloride (Yutopar)]	106% and 102%	96.3%	100%	106%	98.6%	99.8%	104%	107%
Cc1ccc(Sc2cncc3sc(C(N)=O)cc23)cc1	91.6% and 90.7%	90.6%	95.7%	102%	89.3%	100%	68.8%	69.4%
CCCCCCCCCC(C)=O [Methylnonylketone]	93.2% and 96.8%	96.3%	96.2%	101%	97.7%	99.7%	99.5%	97.2%
COC(=O)N[C@H](C(=O)N1CCC[C@H]1C(=O)Nc1ccc([C@@H]2CC[C@@H](c3ccc(NC(=O)[C@@H]4CCCN4C(=O)[C@@H](NC(=O)OC)C(C)C)cc3)N2c2ccc(C(C)(C)C)cc2)cc1)C(C)C [Ombitasvir(ABT-267)]	83.3% and 81.3%	91%	89.8%	96.3%	91.9%	92.5%	112%	99.6%
C[C@H]1CN(C[C@H](Cc2ccccc2)C(=O)NCC(=O)O)CC[C@@]1(C)c1cccc(O)c1 [Alvimopan dihydrate]	110% and 102%	101%	98.5%	112%	102%	103%	94.9%	99.2%
O=C1NC(=O)/C(=C/c2cccc(C(F)(F)F)c2)S1	107% and 103%	110%	105%	94.9%	97.4%	102%	111%	104%
Nc1cc[nH]c(=O)n1 [Cytosine]	102% and 93.8%	99.5%	102%	110%	107%	104%	102%	107%
CC1=CC(=O)NS(=O)(=O)O1 [Acesulfame Potassium]	96.3% and 96.7%	96.3%	98.1%	94.4%	98.9%	97.8%	89.1%	105%
COc1cccc(-c2cc(F)ccc2C2Cc3nc(N)nc(C)c3C(=O)N2)n1 (centres undefined)	21.2% and 27.1%	24%	29.6%	24.7%	1.82%	3%	15.3%	19.9%
CN(C[C@@H]1COCCO1)S(=O)(=O)Nc1ccc2ccc3ncc(-c4cnn(C)c4)cc3c(=O)c2c1	77.6% and 96.8%	82.6%	74.1%	72.6%	20.4%	16.7%	41.6%	47.3%
Cn1cnc([N+](=O)[O-])c1Sc1ncnc2[nH]cnc12 [Azathioprine (Azasan, Imuran)]	53.6% and 63.6%	34.8%	82.2%	87.2%	85.2%	81.8%	87.7%	92%
Cn1cc(C2=C(c3cn(CCCSC(=N)N)c4ccccc34)C(=O)NC2=O)c2ccccc21 [Ro 31-8220 Mesylate]	4.21% and 2.6%	3.72%	2.81%	0.92%	0.22%	-0.01%	0.07%	2.11%
Cn1nnc(-c2ccc3c(c2)[nH]c2nc(Cc4ccccc4)nc(NC4CCC(N)CC4)c23)n1 (centres undefined)	0.17%	0.16%	0.14%	0.19%	0.11%	0.13%	0.18%	0.13%
CC(NC(=O)C(O)c1cc(F)cc(F)c1)C(=O)NC1C(=O)N(C)c2ccccc2-c2ccccc21 (centres undefined)	99.5% and 96.4%	99.2%	96.1%	97.8%	102%	105%	98.7%	96.8%
CN(C)CCN1C(=O)c2cccc3cc(N)cc(c23)C1=O [Amonafide]	33.8% and 37.6%	32.1%	7.66%	10.7%	0.3%	0.27%	0.94%	2.97%
O=C(O)c1cc(I)ccc1NC(=O)[C@H](Cc1ccccc1)NCc1ccccc1	102% and 98.6%	101%	99.9%	103%	99%	101%	110%	119%
CC(C)(O)CC(=O)NCCn1ccc2ncnc(Nc3ccc(Oc4cccc(C(F)(F)F)c4)c(Cl)c3)c21	69.4% and 63.5%	72.6%	69.7%	93.9%	76.5%	79.4%	74.8%	76.8%
CC12CCC(C1)C(C)(C)C2O (centres undefined) [Fenchyl Alcohol]	105% and 94.5%	91.5%	89.9%	100%	96.4%	96.6%	91.5%	89.1%
CC(C)NC(=O)C1CCC(n2c(NC(=O)c3ccc(F)cc3)nc3ccc(CN4CCC(C(C)(C)O)CC4)cc32)CC1 (centres undefined) [Belizatinib (TSR-011)]	59.4% and 65.3%	56.9%	41.4%	45%	7.89%	11.3%	19%	35.3%
CC(C)(O)CNc1nc(Nc2ccnc(C(F)(F)F)c2)nc(-c2cccc(C(F)(F)F)n2)n1 [AG-221 (Enasidenib)]	102% and 103%	103%	93.1%	99.8%	97.8%	110%	84.6%	89.4%
C[C@H](N[C@@H](CCc1ccccc1)C(=O)O)C(=O)N1CCC[C@H]1C(=O)O [Enalaprilat dihydrate]	103% and 100%	100%	98.7%	109%	102%	103%	99.4%	108%

Structure (SMILES)	cell viability (K562; SRSF2 genotype: SRSF2 P95H/wt)	cell viability (K562; SRSF2 genotype: SRSF2 wt/wt)	cell viability (MARIMO; SRSF2 genotype: SRSF2 P95H/wt)	cell viability (MARIMO; SRSF2 genotype: SRSF2 wt/wt)	cell viability (MOLM14; SRSF2 genotype: SRSF2 P95H/wt)	cell viability (MOLM14; SRSF2 genotype: SRSF2 wt/wt)	cell viability (OCI-AML2; SRSF2 genotype: P95H/wt)	cell viability (OCI-AML2; SRSF2 genotype: wt/wt)
NS(N)(=O)=O [Sulfamide]	104% and 96%	108%	98.6%	103%	102%	107%	98.4%	108%
NS(=O)(=O)c1cc2c(cc1Cl)N=CNS2(=O)=O [Chlorothiazide]	100% and 94%	94.5%	98%	105%	102%	97.8%	93.7%	109%
CN1C(=O)[C@@H](NC(=O)c2cc(Cc3ccccc3)on2)COc2ccccc21	105% and 100%	105%	98.9%	102%	110%	110%	99.6%	99.8%
Cc1ccc(-c2nn(C(C)(C)C)c3ncnc(N)c23)cc1	64.5% and 82.4%	63.5%	99.2%	102%	58.6%	85.9%	82%	78.6%
O=C(NNc1nc2cc(F)ccc2n2cccc12)c1cnccn1	24.8% and 29.5%	12.5%	12.6%	15.3%	4.38%	1.25%	12.4%	10.5%
O=C(N[C@@H](c1ccccc1)[C@@H](O)C(=O)O)c1ccccc1 [N-Benzoyl-(2R,3S)-3-phenylisoserine]	108% and 99.9%	103%	100%	98.4%	103%	102%	101%	104%
Cc1nc(Nc2ccc(F)cc2)nc(N2CCc3ccccc3C2C)c1C (centres undefined) [Revaprazan Hydrochloride]	66.5% and 73.7%	68.7%	67.6%	56.4%	63.3%	72.5%	75%	67.2%
Cc1ccc(S(=O)(=O)Cc2nc(-c3ccc(C(=O)NCc4cccnc4)cc3)oc2C)cc1	30% and 20.2%	26%	21.2%	37.2%	12.1%	2%	5.44%	5.6%
NC(=O)C1CCCc2c1[nH]c1ccc(Cl)cc21 (centres undefined)	97% and 96%	105%	89%	102%	96%	99.6%	91.2%	92.2%
CCOc1ccccc1OCCN[C@H](C)Cc1ccc(OC)c(S(N)(=O)=O)c1 [Tamsulosin]	100% and 96%	90.7%	85.2%	103%	97.5%	98%	87.4%	105%
Nc1nc(NCCc2ccc(O)cc2)nc2nc(-c3ccco3)nn12	92.4% and 100%	94.8%	102%	110%	94.4%	104%	97%	104%
C[C@]12CC[C@@H]3c4ccc(O)cc4CC[C@H]3[C@@H]1CC[C@@H]2OC(=O)CCC1CCCC1 [Estradiol Cypionate]	91.5% and 90.9%	91.3%	86.9%	81.6%	75%	84.1%	55.4%	53.1%
O=c1cc(-c2ccc(O)cc2)oc2cccc(O)c12 [4',5-Dihydroxyflavone]	89.4% and 86%	89.7%	84.4%	84.6%	64.3%	72.5%	66.4%	69.4%
CCOC(=O)[C@H](CCc1ccccc1)N[C@@H](C)C(=O)N1[C@H](C(=O)O)C[C@@H]2CCC[C@@H]21 [Ramipril (Altace)]	86.6% and 88.3%	89.9%	87.7%	92.3%	88.2%	87.4%	84.8%	86.3%
CC(C)c1cccc(O)c(=O)c1	87.6% and 88.1%	83.2%	79.5%	70.3%	93.5%	96.4%	59.6%	59.8%
CO/N=C(\C(=O)N[C@@H]1C(=O)N2C(C(=O)O)=CCS[C@H]12)c1csc(N)n1 [Ceftizoxime]	99.2% and 101%	110%	96.1%	98.9%	104%	103%	111%	98.5%
CCC1(c2c[nH]cn2)Cc2ccccc2C1 [Atipamezole hydrochloride]	90.5% and 99.4%	104%	92.4%	99.1%	96.2%	99.7%	98.5%	95.2%
Nc1[nH]cnc2ncnc1-2 [Adenine hydrochloride]	127% and 120%	105%	98.5%	111%	105%	108%	114%	118%
COC(=O)CCSCc1ccc(-c2onc(C)c2NC(=O)OC(C)c2ccccc2Cl)cc1 (centres undefined)	94.7% and 94%	94.3%	87.3%	97.7%	90%	94.7%	82.3%	100%
Cc1cc(C(=O)NOCCO)c(Nc2ccc(I)cc2F)n(C)c1=O	79.1% and 88%	84.6%	43.3%	36.3%	43.5%	28.7%	39.4%	42.9%
Cc1c(Nc2ncccc2C(=O)O)cccc1C(F)(F)F [Flunixin meglumin]	95.8% and 87.2%	93.9%	89.8%	96.2%	87.4%	89.4%	90.4%	101%
